Compounds with a hit are over-represented: about 7.7% of the library has one in this group of screens.
HCMV antiviral: human cytomegalovirus inhibition; HFF cells, HCMV-luciferase reporter, 72 h; stronger effect = lower value; activity change, negative = inhibition, % at 57.5 µM; 410,000 compounds, 4.5% hits; in the data active means activity change below about -60%; inconclusive means no clear call, values can overlap the other calls; inactive means above about -39%
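Cell-based, HFFs, 1000 cells/well, 16 h 37C; cpds in DMSO + HCMV-luc, MOI 1 PFU/cell; 72 h 37C; OneGlo luminescence after 5 min RT; norm. to buffer vs Salinomycin 10uM.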
FMDV antiviral: foot and mouth disease virus antiviral activity. Potency, µM (top dose mostly 57.9 µM), for the others: at the highest dose activity change, negative = inhibition, most hits filed as inhibitors. FMDV antiviral cell-based qHTS. 410,000 compounds, 1.2% hits; calls by dose curve; tested in HEK293T cells; further: read-out not given here; potency means the concentration at half of the fitted maximal effect; nearly all actives have a fitted effect of over 45% in size
TbPYK inhibitor: blocks Trypanosoma brucei pyruvate kinase; 410,000 compounds, 0.12% hits; Q57TT1; Potency, µM (series often up to 76.8 µM), without a hit: at the highest dose activity, negative = inhibition, most hits filed as inhibitors; TbPYK enzyme, Kinase-Glo Plus ATP luminescence, 45 min; further: potency means the concentration at half of the fitted maximal effect; nearly all actives have a fitted effect of over 50% in size
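TbPYK + substrate in 50 mM TEA pH 7.2, 100 mM KCl, 10 mM MgCl2, 0.05% BSA, 0.01% Tween-20; cpd pinned; ADP 130 uM final; 45 min RT; Kinase-Glo Plus 10 min; luminescence endpoint.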
Sm TGR block: blocks Schistosoma mansoni thioredoxin glutathione reductase; purified TGR, DTNB reduction, TNB absorbance 405 nm; Potency, µM (series often up to 114 µM), without a hit: top-dose activity change, negative = inhibition, most hits filed as inhibitors; Q962Y6; 360,000 compounds, 3% hits; further: potency means the concentration at half of the fitted maximal effect; nearly all actives have a fitted effect of over 60% in size
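TGR 20 nM + NADPH 100 uM (dispensed conc.), cpd preinc 15 min RT; start with NADPH (500 uM addition) then DTNB (15 mM addition). Kinetic TNB absorbance, 405 nm filter. Four-parameter Hill fit across titration.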
RE007 growth inh: less growth of the S. pombe RE007 Vpr strain; 360,000 compounds, 0.21% hits; S. pombe RE007 Vpr strain, BacTiter-Glo ATP luminescence, 24 h; Potency, µM (top dose mostly 92.2 µM), without a hit: at the top dose activity change, negative = less growth, hits mostly inhibitors; AID 651644; active means well fitted falling curve with a large enough effect; inconclusive means small, poorly fitted or top-dose-only effect; inactive means no such curve, though single readings can be large or run the other way; further: potency means the concentration at half of the fitted maximal effect; nearly all actives have a fitted effect of over 50% in size
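Fission yeast strain RE007, carrying one chromosomally integrated HIV-1 vpr copy, was seeded at OD 0.01 in PMG+AL medium with 23 nL pinned compound. After 24 h at 30 °C and 99% humidity, viability was read by BacTiter-Glo luminescence.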
FBPA Giardia inh: blocks Giardia fructose-bisphosphate aldolase activity | purified Giardia FBPA | Potency, µM (top dose mostly 59.6 µM), without a hit: at the top dose activity, negative = inhibition, usual class: inhibitors | 290,000 compounds, 0.71% hits; further: potency means the concentration at half of the fitted maximal effect; nearly all actives have a fitted effect of over 55% in size
Target sequence (A8B2U2 whole entry, looked up): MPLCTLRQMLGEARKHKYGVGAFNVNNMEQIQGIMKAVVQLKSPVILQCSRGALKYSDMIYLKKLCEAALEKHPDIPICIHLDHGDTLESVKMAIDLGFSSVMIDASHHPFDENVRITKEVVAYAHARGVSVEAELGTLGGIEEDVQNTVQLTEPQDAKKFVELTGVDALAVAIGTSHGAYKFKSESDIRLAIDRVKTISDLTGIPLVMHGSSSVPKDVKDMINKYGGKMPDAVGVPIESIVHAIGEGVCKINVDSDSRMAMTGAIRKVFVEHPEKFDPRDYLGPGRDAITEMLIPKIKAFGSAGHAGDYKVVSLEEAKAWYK
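Giardia FBPA (40 nM reagent) was preincubated 10 min at RT with compound (up to 57.5 uM final), then substrate plus GAPDH/TPI/NAD/arsenate coupling system with diaphorase/resazurin was added; resorufin fluorescence (525/598 nm) was read after 20 min.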
An asterisk follows results filed as active; ? = inconclusive; · = no result shown; [ ] = dose if it differs, or a comment. Unless noted, the call rests on the fitted dose curve; in most records, active means well fitted curve in the direction sought with a large enough effect; inconclusive means small, poorly fitted or top-dose-only effect, or another doubt; inactive means no such curve, though single readings can be large; an effect the other way counts as inactive or inconclusive. On the % scale 0 is the no-effect control and ±100 the full control effect.

SMILES	HCMV antiviral	FMDV antiviral	TbPYK inhibitor	Sm TGR block	RE007 growth inh	FBPA Giardia inh
CCCCN(Cc1ccco1)S(=O)(=O)c1ccc(-c2ccc(=O)[nH]n2)s1	?	-4%	-3%	25µM*	14%	·
N#CC1=C2SCN(C3CCCCC3)CN2C(=O)CC1c1ccc(Br)cc1 (centres undefined)	-7	-18%	?	10µM*	·	·
COC(=O)C1=C(C)N(C)C(=O)/C1=C\c1ccco1	133	-14%	2%	-47%	-10%	-1%
Nc1nonc1-n1nnc(C(=O)N/N=C/c2ccccn2)c1-c1ccccc1	0	-14%	-1%	-2%	11%	21%
Cc1nn(-c2ccccc2)c(OC(=O)c2cccc(Br)c2)c1S(=O)(=O)c1ccccc1	36	8%	16%	5%	·	·
COc1ccc(-c2noc(N3CCC(C(=O)Nc4ccc(C)c(F)c4)CC3)n2)cc1OC	-14	-19%	2%	9%	·	·
Cc1ccc(NC(=S)NC(C)CCc2ccccc2)cc1C (centres undefined)	-71*	-7%	1%	5%	25%	5%
Cc1cccc(Cn2ncc(Cl)c(Cl)c2=O)c1	-94*	?	0%	0%	-27%	-1%
COC(CNC(=O)c1ccc(CS(=O)(=O)c2ccccc2)o1)OC	-8	-17%	-9%	18µM*	1%	3%
CCN(CC)CCN1C(=O)C(O)=C(C(=O)c2cccs2)C1c1ccccn1 (centres undefined)	83	32%	-6%	?	-8%	?
S=C(NCCSCc1ccc(Cl)c(Cl)c1)Nc1ccccc1	-22	13%	-6%	·	-26%	·
CN(Cc1ccncc1)C1CC(=O)N(c2ccc(F)cc2)C1=O (centres undefined)	?	-8%	5%	·	-12%	3%
Cc1ccc(S(=O)(=O)N(CC(=O)N/N=C\c2cccs2)c2cccc3cccnc23)cc1	-63*	-14%	-8%	-6%	·	10%
Cc1ccc(S(=O)(=O)/N=C(/Sc2ccccc2C(=O)O)c2ccccc2)cc1	-1	-19%	-3%	35µM*	9%	·
CCCc1nn2cc(-c3ccc(C)c(C)c3)nc2s1	-62*	-77%	-5%	-9%	·	·
CCN(CC)C(=O)c1cc([N+](=O)[O-])cc2c1-c1ccc([N+](=O)[O-])cc1C2=C(C#N)C#N	28	-11%	-1%	4µM*	-3%	7.1µM*
CCOC(=O)C(Cc1ccccc1)C(=O)c1ccco1 (centres undefined)	0	4%	-6%	-31%	-3%	·
CCc1ccc(NC(=O)CSc2nc3c(sc4ccccc43)c(=O)n2CCN(CC)CC)cc1	-60*	-30%	-4%	7%	·	·
COc1cc(C=O)c([N+](=O)[O-])cc1OC	·	-12%	·	·	·	5µM*
CC(C)CN1CCC(=O)N([C@H](CSc2ccccc2)Cc2ccccc2)CC1	17	-29%	-5%	?	-18%	10%
Cc1ccc(NS(=O)(=O)c2ccc3c(c2)CC(C)N3C(=O)C2CCC2)cc1Cl (centres undefined)	-76*	12%	-3%	0%	·	·
CCOc1ccccc1CNC(=O)c1cc2oc3ccccc3c2n1C	-85*	1%	0%	-1%	2%	-5%
Cc1ccc(-c2csc(NC(=O)c3cccc(N4C(=O)CCC4=O)c3)n2)o1	·	-21%	-19%	8.9µM*	-2%	-14%
N#Cc1c(C(F)(F)F)cc(-c2cccs2)nc1SCC(=O)Nc1cccc(Br)c1	-70*	0%	1%	12%	·	·
NCCC[C@@H](CC(=O)N[C@@H]1CCNC[C@H]1C(=O)N[C@H](CC(=O)N[C@@H](CCC(=O)O)CC(=O)O)Cc1ccccc1)NC(=O)C[C@H](Cc1ccccc1)NC(=O)[C@@H]1CCCC[C@H]1N	·	·	·	·	·	-24%
SMILES	HCMV antiviral	FMDV antiviral	TbPYK inhibitor	Sm TGR block	RE007 growth inh	FBPA Giardia inh
COC(=O)CC#C[C@H](C)[C@@H](NS(=O)(=O)c1ccc(C)cc1)C1CCCCC1	-27	·	·	·	·	·
CC(=O)N1CCc2cc(CNC(=O)Nc3cc(Cl)ccc3C)ccc21	-39	-10%	4%	6%	·	·
CCOc1ccc(CCNc2cc(C)nc3ncnn23)cc1OCC	-26	?	-4%	-4%	9%	1%
CC(NC(=O)c1cccnc1)c1nnc2n1CCN(Cc1ccc(F)cc1F)CC2 (centres undefined)	·	-6%	·	·	·	·
CCc1ccc(NC(=O)c2sc3nc(C)nc(N4CCN(c5ccccn5)CC4)c3c2C)cc1	?	2.2µM*	3%	0%	-2%	5%
CCN(CC)S(=O)(=O)c1ccc(C)c(NC(=S)Nc2cccc(S(=O)(=O)N3CCCCCC3)c2)c1	-77*	?	0%	-26%	-15%	-9%
O=C(Nc1ccc(Oc2ccccc2)cc1)c1ccc2sc([C@H]3C[C@H](O)[C@@H](CO)O3)nc2c1	-100*	16µM*	-2%	·	-6%[18.4 µM]	·
CCCN(C(=O)c1cn(C)c(=O)c2cc(OC)c(OC)cc12)c1ccc(CC)cc1	-7	-16%	0%	2%	·	·
Cc1ccc(CNC(=O)CCCCCn2c(=O)c3sccc3n(CC(=O)Nc3ccc(C)c(F)c3)c2=O)cc1	8	-15%	0%	-2%	·	·
CCn1c(-c2ccccc2F)nc2cc(NC(C)=O)cc(C(=O)N(C)Cc3ccc4nccnc4c3)c21	·	-11%	·	·	·	·
CN(c1ccc(-c2csc(NC(=O)CCCc3nc4ccccc4c(=O)[nH]3)n2)cc1)S(C)(=O)=O	-19	35µM*	5%	·	6%	·
COc1ccc(S(=O)(=O)Cc2ccc(C(=O)NCC(OC)OC)o2)cc1	-16	5%	3%	-17%	5%	5%
Cc1ccc(-c2cc(C(=O)NC3=NCCS3)c3cc(Br)ccc3n2)o1	·	·	·	2.8µM*	·	11%
CN(C)CCNc1ccc(CO)c2sc3ccc(O)cc3c(=O)c12	-97*	-16%	-4%	·	0%	·
CC(C)N1CCN(C(=O)c2ccc(OC3CCN(CCc4ccccc4)CC3)cc2)CC1	-21	24%	-10%	-3%	-12%	·
COC(CNC(=O)c1ccc2c(c1)ncn2-c1cccc(F)c1)OC	-73*	-6%	-2%	3%	19%	1%
CCOC(=O)c1noc2ncnc(Nc3cc(Cl)c(OC)cc3OC)c12	0	-6%	-9%	0%	·	·
CN(c1ccccc1)c1ccc(/C=C(\CCC(=O)O)c2nc3ccccc3s2)cc1[N+](=O)[O-]	-7	-20%	5%	-1%	8%	4%
Cc1c([N+](=O)[O-])cnc(Sc2ccccc2)c1[N+](=O)[O-]	-99*	22µM*	4%	·	?	·
O=[N+]([O-])c1ccc(Sc2ncc3ccccn23)nc1	-65*	-4%	-2%	45µM*	25%	-1%

Assay outcomes from PubChem.
